Measured values as given in PubChem BioAssay (Tox21).
Results filed as inconclusive are left out. Unmarked numbers belong to inactive results. Calls follow the shape of the dose curve; as a rule, active = well fitted cell-killing curve with a large enough effect in the repeat runs (not every such curve was filed as active); inconclusive = weak or mixed curves, or effect the other way; inactive = no such curve, though single readings can be large or run the other way. Where a SMILES comes first, the peptide text is derived from it.
% is scaled to controls: 0 for no effect and ±100 for the full control effect.

Assay: qHTS assay to identify small molecule antagonists of the estrogen related receptor signaling pathway with the pleiotropic PPARgamma coactivator (PGC) from Tox21 10K library - cell viability counter screen (AID 1224840); also: nearly all actives have a fitted effect of over 40% in size
Settings: PGC/ERR reporter cells viability, CellTiter-Fluor, 17.5 h; series mostly up to 92.4 µM; viability change, negative = cytotoxic: at the top concentration
From the text: National Center for Advancing Translational Sciences [NCATS]
NIH Chemical Genomics Center [NCGC]
U.S. Environmental Protection Agency [EPA]
National Institutes of Environmental Health Sciences [NIEHS]
National Toxicology Program [NTP]
U.S. Food and Drug Administration [FDA]
Estrogen related receptors (ERRs), the first orphan nuclear receptors discovered, play an important role in the control of cellular energy metabolism. ERRs are required for high-energy production in response to the environmental challenges. The pleiotropic PPARgamma coactivator (PGC) is a major partner of ERR and a key regulator in energy homeostasis. Together they have been implicated in the etiology of metabolic disorders such as Type 2 diabetes and metabolic syndrome. ERR-alpha was also identified as an adverse marker for breast cancer progression; ERR-alpha-positive tumors have a poor prognosis. To screen and to identify environmental compounds that perturb the ERR and PGC/ERR signaling pathways could provide valuable information for potential therapeutic or preventive measures in the treatment of metabolic disease. To differentiate true PGC/ERR antagonists or agonist from cytotoxic substances, the assay is multiplexed with cell viability assay.
Tox21 Assay Protocol Summary:
The PGC/ERR cells were dispensed at 2,000 cells/5 ul/well in 1536-well white plates using a Multidrop dispenser. After the assay plates were incubated at a 37 C/5% CO2 incubator for 6 hours, 23 nL of compounds dissolved in DMSO, positive and negative controls or DMSO only was transferred to the assay plate by a pin tool. The plates were incubated at 37 C for 17.5 hours. 1 ul/well of CellTiter-Fluor reagent was added into the assay plates using a Flying Reagent Dispenser. After 30-minute incubation at 37 C/5% CO2, the fluorescence intensity in the plates was measured using a ViewLux plate reader.
With `Cc1ccc(C(C)NC(=O)[C@@H](NC(=O)OC(C)C)C(C)C)cc1` (stereo not given in full) the “viability change, negative = cytotoxic” value was 6.33%.
In the case of `Cc1cc(C)c(C(=O)O)c(C)c1`, the “viability change, negative = cytotoxic” value is reported as -8.37%.
In the case of `O=C(O)c1cc2ccccc2nc1C(=O)O`, the “viability change, negative = cytotoxic” value is reported as 1.47%.
With `[O]=[Mo](=[O])=[O]` the viability change, negative = cytotoxic was -2.25% [at 19 µM].
In the case of `[O-][n+]1cccc(/C(Cl)=N/OC[C@@H](O)CN2CCCCC2)c1`, the “viability change, negative = cytotoxic” value is reported as 14.1% [at 42.5 µM].
For `Cc1c(N)cccc1Cl`, the “viability change, negative = cytotoxic” value was -0.672%.
In the case of `CCCCCCCCCCCCCCCCCCOCCO`, the viability change, negative = cytotoxic is reported as -0.639% [at 19 µM].
For `CC(=O)CC(=O)Nc1ccc(C)cc1C`, the “viability change, negative = cytotoxic” value was -0.969%.
For `C=CC/C=C/C`, the “viability change, negative = cytotoxic” value was -1.81%.
In the case of `CSc1cnccn1`, the “viability change, negative = cytotoxic” value is reported as 1.34%.
For `CC1=C(C(=O)O)N2C(=O)[C@@H](NC(=O)[C@H](N)C3=CCC=CC3)[C@H]2SC1`, the “viability change, negative = cytotoxic” value was 2.68% [at 42.5 µM].
With `CCC(=O)c1c(O)cc(O)cc1O` the “viability change, negative = cytotoxic” value was 9.81% [at 42.5 µM].
In the case of `O=C[O][Al]([O]C=O)[O]C=O`, the “viability change, negative = cytotoxic” value is reported as 6.78%.
For `CC(=O)N[C@@H](CO)C(=O)N[C@@H](CC(=O)O)C(=O)N[C@@H](CCCCN)C(=O)N1CCC[C@H]1C(=O)O` (Ac-SDKP-OH), the “viability change, negative = cytotoxic” value was 10.1% [at 42.5 µM].
For `C=C(C)[C@@H]1CC=C(C)C(=O)C1`, the “viability change, negative = cytotoxic” value was 6.46%.
With `C=CCCCC` the “viability change, negative = cytotoxic” value was 10.6%.
In the case of `COc1cc2c(cc1OC)CN(C(=O)[C@H](C)N[C@@H](CCc1ccccc1)C(=O)O)[C@H](C(=O)O)C2`, the “viability change, negative = cytotoxic” value is reported as -7.78% [at 42.5 µM].
In the case of `CC1OCCC1=O` (stereo not given), the “viability change, negative = cytotoxic” value is reported as 3.89%.
With `NCCOCCN` the “viability change, negative = cytotoxic” value was -1.52%.
With `CC(S)C(C)S` (stereo not given) the “viability change, negative = cytotoxic” value was 1.72%.
In the case of `CC(=O)C(C)O` (stereo not given), the “viability change, negative = cytotoxic” value is reported as -0.981%.
For `Cc1ccccc1C(N)=O`, the “viability change, negative = cytotoxic” value was 8.36%.
With `COC(C)(OC)OC` the “viability change, negative = cytotoxic” value was 6.65%.
For `CC1(C)[C@H]2CC[C@](C)(C2)[C@H]1O`, the “viability change, negative = cytotoxic” value was 2.52%.
In the case of `CC1=C(C(=O)O)N2C(=O)[C@@H](NC(=O)[C@H](N)c3ccccc3)[C@H]2SC1`, the “viability change, negative = cytotoxic” value is reported as 3.92% [at 42.5 µM].
With `CC1=C(O)C(=O)C(C)O1` (stereo not given) the “viability change, negative = cytotoxic” value was 1.84%.
In the case of `O=C(O)CNC(=O)CNC(=O)CNC(=O)CSC(=O)c1ccccc1`, the “viability change, negative = cytotoxic” value is reported as 13.3% [at 42.5 µM].
For `CCNC(=O)NCc1cccc(Cl)c1`, the “viability change, negative = cytotoxic” value was -0.813% [at 42.5 µM].
For `CCCCCCCCCCCCCBr`, the “viability change, negative = cytotoxic” value was -1.18%.
In the case of `Cn1nnc2c(C(N)=O)ncn2c1=O`, the “viability change, negative = cytotoxic” value is reported as 9.42% [at 42.5 µM].
For `C[C@]12CCC(=O)C=C1CC[C@H]1[C@@H]3CC[C@](O)(C(=O)CO)[C@@]3(C)C[C@H](O)[C@@]12F`, the “viability change, negative = cytotoxic” value was -0.545% [at 42.5 µM].
In the case of `CC(=O)OC(C)=O`, the “viability change, negative = cytotoxic” value is reported as 3.17%.
For `CC(C)COC(=O)c1ccccc1`, the “viability change, negative = cytotoxic” value was 7.19%.
With `CCCCOC(=O)[C@H](C)O` the “viability change, negative = cytotoxic” value was -2.54%.
With `O=C1OCCO1` the “viability change, negative = cytotoxic” value was -1.94%.
With `CC(Oc1cc(Cl)ccc1Cl)C(=O)O` (stereo not given) the “viability change, negative = cytotoxic” value was 2.37%.
With `CC(CO)(CO)CO` the “viability change, negative = cytotoxic” value was 17%.
For `O=C(Cl)c1ccccc1[N+](=O)[O-]`, the “viability change, negative = cytotoxic” value was -0.619%.
For `Cc1cccc(Cl)c1`, the “viability change, negative = cytotoxic” value was 2.2%.
`N[C@@H](CSCCCO)C(=O)O` gave a viability change, negative = cytotoxic of -0.0206% [at 19 µM].
